Experimental findings from publication PMC8384837, “Expanding the binding specificity for RNA recognition by a PUF domain” are described below.

What all share (assay): yeast three-hybrid, YBZ-1, SC-Leu-His + 0.5 mM 3-AT, 4 days
Holding throughout (conditions): tags: N-Gal4 AD-HA kept; label: inside an RPR1-promoter hybrid RNA with tandem MS2 sites; ssRNA

One experiment concerns the target PUM1 PUF domain R3-LHA (Homo sapiens, UniProt Q14671 828-1176, C935L;R936H;Q939A). A digest of the protocol: (§1)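 The interaction score is the logarithmic change in variant frequency from input to selection. It uses log2, with a pseudocount of 1 for absent variants, and frequencies came from PCR-amplified, Illumina-sequenced repeat regions. The libraries were Pumilio-1 PUF domains randomized at the three base-contacting residues per repeat, co-expressed with matching RNA elements in strain YBZ-1 (LexA–MS2 coat fusion, HIS3 reporter). Plating lasted four days on SC-Leu (input) or SC-Leu-His + 0.5 mM 3-AT (selection).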

The target of another experiment is PUM1 PUF domain R1-KWM (Homo sapiens, UniProt Q14671 828-1176, S863K;R864W;Q867M). A digest of the protocol:
as §1

For the next experiment, the target named is PUM1 PUF domain R1-GRH (Homo sapiens, UniProt Q14671 828-1176, S863G;Q867H). In outline:
as §1

In a further experiment the target is PUM1 PUF domain R4-APS (Homo sapiens, UniProt Q14671 828-1176, N971A;H972P;Q975S). In outline:
as §1

Another experiment addresses PUM1 PUF domain R4-DWM (Homo sapiens, UniProt Q14671 828-1176, N971D;H972W;Q975M). A digest of the protocol:
as §1

The target in a further experiment is PUM1 PUF domain R3-WYS (Homo sapiens, UniProt Q14671 828-1176, C935W;R936Y;Q939S). In outline: as §1
In a further experiment the target is PUM1 PUF domain R3-FIG (Homo sapiens, UniProt Q14671 828-1176, C935F;R936I;Q939G). In outline:
as §1

Another experiment concerns the target PUM1 PUF domain R8-KKR (Homo sapiens, UniProt Q14671 828-1176, N1122K;Y1123K;Q1126R). A digest of the protocol: as §1
The target of a further experiment is PUM1 PUF domain R8-RRV (Homo sapiens, UniProt Q14671 828-1176, N1122R;Y1123R;Q1126V). A digest of the protocol:
as §1

The target in another experiment is PUM1 PUF domain R5-PRE (Homo sapiens, UniProt Q14671 828-1176, C1007P;Q1011E). A digest of the protocol: as §1
PUM1 PUF domain R5-PRE, sequence (Q14671 828-1176 C1007P/Q1011E): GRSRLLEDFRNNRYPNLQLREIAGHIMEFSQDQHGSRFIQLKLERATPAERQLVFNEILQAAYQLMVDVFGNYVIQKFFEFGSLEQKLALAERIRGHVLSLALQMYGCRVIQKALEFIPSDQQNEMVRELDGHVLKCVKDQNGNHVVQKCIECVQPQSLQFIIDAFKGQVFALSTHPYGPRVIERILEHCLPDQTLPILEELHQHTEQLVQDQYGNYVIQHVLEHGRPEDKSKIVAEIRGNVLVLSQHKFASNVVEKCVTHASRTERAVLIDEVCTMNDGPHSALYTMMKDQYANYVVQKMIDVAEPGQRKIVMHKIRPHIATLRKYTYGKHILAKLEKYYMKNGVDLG
In the next experiment the target is PUM1 PUF domain R5-ASR (Homo sapiens, UniProt Q14671 828-1176, C1007A;R1008S;Q1011R). A digest of the protocol:
as §1

In the case of “GGCUAGAACUAGUGGAUCCCCCGGCGCCCGGCGGCUCGAGCCCGGGUAAGUGUAAUUAGUCUGCAUGCCGCCGGGCGCCAUGCCUGCAGGUCGACUCUAGAAAACAUG”, the binding signal with PUM1 PUF domain R3-LHA is 3.56 log2 enrichment (interaction score).

For the sequence “GGCUAGAACUAGUGGAUCCCCCGGCGCCCGGCGGCUCGAGCCCGGGUAAGUGUAAAUUGUCUGCAUGCCGCCGGGCGCCAUGCCUGCAGGUCGACUCUAGAAAACAUG”, the binding signal was 3.92 log2 enrichment (interaction score) with PUM1 PUF domain R1-KWM and 2.32 log2 enrichment (interaction score) with PUM1 PUF domain R1-GRH.

Regarding “GGCUAGAACUAGUGGAUCCCCCGGCGCCCGGCGGCUCGAGCCCGGGUAAGUGUACAUAGUCUGCAUGCCGCCGGGCGCCAUGCCUGCAGGUCGACUCUAGAAAACAUG”, the binding signal with PUM1 PUF domain R4-APS is 1.86 log2 enrichment (interaction score); in the experiment with PUM1 PUF domain R4-DWM it was 4.24 log2 enrichment (interaction score).

“GGCUAGAACUAGUGGAUCCCCCGGCGCCCGGCGGCUCGAGCCCGGGUAAGUGUAAAUGGUCUGCAUGCCGCCGGGCGCCAUGCCUGCAGGUCGACUCUAGAAAACAUG”: the binding signal in the experiment with PUM1 PUF domain R1-KWM was 1.15 log2 enrichment (interaction score).

For “GGCUAGAACUAGUGGAUCCCCCGGCGCCCGGCGGCUCGAGCCCGGGUAAGUGUAAGUAGUCUGCAUGCCGCCGGGCGCCAUGCCUGCAGGUCGACUCUAGAAAACAUG”, the figures for the binding signal with PUM1 PUF domain R3-LHA, in the experiment with PUM1 PUF domain R3-WYS and with PUM1 PUF domain R3-FIG were 6.33 log2 enrichment (interaction score), 2.89 log2 enrichment (interaction score) and 3.51 log2 enrichment (interaction score), respectively.

Consider “GGCUAGAACUAGUGGAUCCCCCGGCGCCCGGCGGCUCGAGCCCGGGUAAGCGUAAAUAGUCUGCAUGCCGCCGGGCGCCAUGCCUGCAGGUCGACUCUAGAAAACAUG”, for which the binding signal with PUM1 PUF domain R8-KKR is 5.03 log2 enrichment (interaction score); with PUM1 PUF domain R8-RRV, 2.4 log2 enrichment (interaction score).

For “GGCUAGAACUAGUGGAUCCCCCGGCGCCCGGCGGCUCGAGCCCGGGUAAGUGUAAAUCGUCUGCAUGCCGCCGGGCGCCAUGCCUGCAGGUCGACUCUAGAAAACAUG”, the binding signal with PUM1 PUF domain R1-GRH was 1.98 log2 enrichment (interaction score).

On to “GGCUAGAACUAGUGGAUCCCCCGGCGCCCGGCGGCUCGAGCCCGGGUAAGUGUUAAUAGUCUGCAUGCCGCCGGGCGCCAUGCCUGCAGGUCGACUCUAGAAAACAUG”, for which the binding signal with PUM1 PUF domain R5-PRE is 2.73 log2 enrichment (interaction score); with PUM1 PUF domain R5-ASR it was 1.28 log2 enrichment (interaction score).
